Screening results from PubChem.
HCV inh: qHTS Assay for Inhibitors of Hepatitis C Virus (HCV) | Huh7.5.1 HCVcc-Cre infection, luciferase reporter, 44 h | Potency, µM (highest dose often 41.8 µM), for inactives: at the highest dose activity change, negative = inhibition, hits mostly inhibitors | 340,000 compounds, 3.4% hits | AID 651820, 2012; note: potency is the fitted concentration of half-maximal effect; % is set by controls: 0 for no effect and ±100 for the full control effect
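Infectious HCVcc-Cre (~0.5 moi) was added to cells just after compound, with cells seeded 4 h earlier at 1,000 per well. Luciferase activity after 44 h culture reported infection; substrate was incubated 15 min at room temperature before reading.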
Shiga inhibitor: A qHTS for Small Molecule Inhibitors of Shiga Toxin | 290,000 compounds, 9.2% hits | Vero cells, Shiga toxin protein synthesis inhibition reporter | inhibition, % at 38.7 µM | AID 2315, 2010; in the data active = inhibition mostly above about 28%, no sharp cut-off; inactive = mostly below about 43%; note: 0% is about no effect
Cycloheximide cs: Cycloheximide Counterscreen for Small Molecule Inhibitors of Shiga Toxin. cell reporter, cycloheximide protein synthesis inhibition counterscreen. max response, %. 300,000 compounds, 12% hits; in the data active = max response mostly above about 13%, no sharp cut-off; inactive = mostly below about 14%; note: read at 38.3 µM for the half of the compounds with a filed dose; 0% is about no effect
HCMV antiviral: qHTS Assay for inhibitors of the human cytomegalovirus (HCMV) | activity change, negative = inhibition, % at 57.5 µM | AID 1259415, 2018 | 410,000 compounds, 4.5% hits | HFF cells, HCMV-luciferase reporter, 72 h; hits give low values; in the data active = activity change below about -60%; inconclusive = no clear call, values can overlap the other calls; inactive = above about -39%; note: % is set by controls: 0 for no effect and ±100 for the full control effect
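Two-dose cell screen: HFF monolayers treated with compounds and infected with luciferase-expressing HCMV at 1 PFU/cell, 72 h at 37C, then lysed for luciferase measurement.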
Pf growth 48h: Primary qHTS for delayed death inhibitors of the malarial parasite plastid, 48 hour incubation | P. falciparum luciferase growth in erythrocytes, 48 h | Potency, µM (highest dose often 28.7 µM), inactives show top-dose activity change, negative = inhibition, actives largely listed as inhibitors | 310,000 compounds, 5.9% hits | AID 504832, 2011; note: potency is the fitted concentration of half-maximal effect; % is set by controls: 0 for no effect and ±100 for the full control effect
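Erythrocytes infected with P. falciparum carrying an integrated firefly luciferase reporter (2% hematocrit, 0.1% parasitemia final) were exposed to compounds in RPMI 1640 with 0.5% Albumax at 37 C, 5% CO2. Growth inhibition was scored as reduced luminescence.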
Pf growth 96h: Primary qHTS for delayed death inhibitors of the malarial parasite plastid, 96 hour incubation; P. falciparum luciferase reporter growth, 96 h; Potency, µM (doses to about 28.7 µM), inactives show at the highest dose activity change, negative = inhibition, hits mostly inhibitors; 320,000 compounds, 6.9% hits; note: potency is the fitted concentration of half-maximal effect; % is set by controls: 0 for no effect and ±100 for the full control effect
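P. falciparum expressing integrated firefly luciferase grown in erythrocytes (2% hematocrit, 0.05% parasitemia final) with compounds for 96 hours at 37 C, 5% CO2. Growth inhibition read as loss of luminescence after adding luciferase detection reagent.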
The depositor's hits bear a star; ? = inconclusive; / = not tested or not shown; [ ] = dose if it differs, or a comment. This is a sample that favours compounds with a hit; in the whole collection about 21% have one here. Unless noted, calls come from the whole dose curve; as a rule, active = well fitted inhibition curve with a large enough effect; inconclusive = small, poorly fitted or top-dose-only effect, or another doubt; inactive = no such curve, though single readings can be large or run the other way.

SMILES | HCV inh | Shiga inhibitor | Cycloheximide cs | HCMV antiviral | Pf growth 48h | Pf growth 96h
COc1ccc(Cl)cc1C(=O)Nc1ccc(NC(=O)c2ccco2)cc1 | ? | 16.0 | 12.2 | / | ? | 2.08µM*
O=C(NC(=S)Nc1ccc2ncccc2c1)c1ccccc1 | -12.2% | 74.7* | 51.8* | -8.4 | 311.7% | 56.0%
CCCCn1cnc2c(cnn2-c2ccc(F)cc2)c1=O | ? | 120.0* | 27.2* | 0.0 | 58.4% | -24.5%
N#C/C(=C\c1ccc2c(c1)OCO2)C(=O)NCc1ccco1 | 1.8% | -13.1 | 0.6 | -31.6 | 8.8% | 24.2%
C/C(=N\O)c1ncc(C(F)(F)F)cc1Cl | 8.5% | 1.6 | 1.2 | 28.8 | 11.3% | 21.6%
COc1ccc(C(=O)NC(=S)NNC(=O)[C@H]2C[C@@H]2c2ccccc2)cc1OC | ? | -5.3 | 0.9 | ? | ? | 1.47µM*
O=C(Nc1cc(N2CCOCC2)ncn1)c1ccc(F)cc1 | ? | 75.3* | 33.4* | -38.2 | 101.2% | ?
COC(=O)[C@@H]1[C@@H](C)N(Cc2ccccc2)C(=O)N[C@H]1c1cccc(C(F)(F)F)c1 | 2.82µM* | -9.0 | -5.7 | -19.8 | 17.5% | 47.0%
CCCCn1cnc2c(cnn2-c2ccc(Cl)cc2)c1=O | -2.3% | 18.3 | 10.8* | -8.4 | 96.3% | -5.5%
COc1cc(OC)c(OC)cc1/C=C1/Cc2ccccc2C1=O | ? | -6.3 | -4.9 | -10.2 | 4.3% | ?
NC(=O)c1sc2nc3c(c(-c4cccs4)c2c1N)CCCCC3 | -3.5% | -6.8 | -3.9 | -86.2* | 17.9% | 32.1%
CCc1cc2cc(C)ccc2nc1SCC(=O)NNC(=O)c1ccco1 | ? | -3.7 | 3.2 | -8.2 | ? | -28.1%
COc1ccc(/C=N/NC(=O)c2cccc(NC(=O)c3ccccc3Cl)c2)cc1 | -16.1% | 40.5 | 49.5* | ? | -31.1% | 3.6%
COc1ccc2c(C)cc(N3CCOCC3)nc2c1 | 25.1µM* | 52.3* | 25.6* | 17.3 | 55.4% | 93.5%
CC(=O)Nc1nc2ccc(S(=O)(=O)N3CCCC3)cc2s1 | 0.6% | -8.7 | 5.2 | -63.3* | -6.5% | ?
Cc1ccccc1N1CCN(C2CCCN(C(=O)c3csc(C(C)C)n3)C2)CC1 (stereo unspecified) | / | -4.9 | 2.1 | ? | -19.1% | ?
CCc1ccccc1NC(=O)Nc1ccc(F)cc1F | -11.6% | 1.7 | -1.3 | ? | -11.3% | ?
CC1CCc2onc(C(=O)N3CCN(c4ccc(Cl)cc4)CC3)c2C1 (stereo unspecified) | / | / | / | -74.1* | / | /
CCS(=O)(=O)c1ccc(O)c(NC(=O)Nc2ccccc2OC)c1 | -7.7% | 6.4 | 8.0 | 45.1 | 14.0% | 24.5%
CCOC(=O)Cc1csc(NC(=O)CSc2nnc(C3CC3)n2C)n1 | 10.0% | -1.8 | -2.0 | -19.6 | 2.1% | 13.1µM*
COc1ccc(OC)c(CN2C(=O)c3ccccc3C2C(=O)NCC2CCCO2)c1 (stereo unspecified) | 23.4% | -19.2 | 2.3 | ? | ? | ?
Cc1nc(C(C)NC(=O)c2cc(COc3ccc(F)c(F)c3)on2)cs1 (stereo unspecified) | -19.0% | 9.3 | 17.5* | 0.0 | -9.5% | -26.7%
COCCN(C(=O)Cn1c(C(F)(F)F)nc2ccccc21)c1c(N)n(Cc2ccccc2)c(=O)[nH]c1=O | 12.0% | -1.4 | -2.3 | 37.5 | ? | 14.7µM*
CCOc1ccc(CN2CCNC(=O)C2CC(=O)NCCc2ccccn2)cc1 (stereo unspecified) | 6.5% | 0.9 | 1.7 | -39.0 | 10.6% | 30.7%
O=C(c1ccc(F)cc1)C(Cc1ccccc1)N1CCCCC1 (stereo unspecified) | 24.7% | 69.2* | 34.6* | 16.0 | 16.7% | 38.0%
N#C/C(=C\c1ccccc1)C(=O)Nc1ccccn1 | 8.4% | -3.5 | -3.1 | 36.8 | 25.8% | 16.9%
CC(C)c1ccc(CC(=O)N2CCC2(C)C(=O)Nc2cccc(C#N)c2)cc1 (stereo unspecified) | / | / | / | 1.8 | / | /
CCOc1cccc(/C=N/NC(=S)Nc2cc(S(=O)(=O)N3CCOCC3)ccc2N2CCOCC2)c1O | ? | 20.2 | 16.2 | -79.4* | ? | ?
